Inconclusive results are not listed. The source made the active and inactive calls. Unless noted, calls come from the whole dose curve; as a rule, active = well fitted curve in the direction sought with a large enough effect in the repeat runs; inconclusive = weak or mixed curves; inactive = no such curve, though single readings can be large; an effect the other way counts as inactive or inconclusive.
Key:
[1] = qHTS assay to identify small molecule antagonists of the thyroid receptor (TR) signaling pathway - cell viability counter screen (AID 743064); note: nearly all actives have a fitted effect of over 50% in size
Procedure, shortened: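 Same-well viability check: GH3.TRE-Luc cells stimulated with 1 nM T3 alongside test compound for 23.5 h, followed by CellTiter-Fluor fluorescence.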

[2] = qHTS assay to identify small molecule antagonists of the thyroid receptor (TR) signaling pathway (AID 743065); note: series mostly up to about 70 µM; nearly all actives have a fitted effect of over 55% in size
Procedure, shortened: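 GH3.TRE-Luc rat pituitary cells (two TREs driving luciferase) were dosed with compound, then stimulated with 1 nM T3 (final) for 23.5 h at 37 C. ONE-Glo luminescence was the read-out, with CellTiter-Fluor fluorescence as the cytotoxicity counter-screen.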

[3] = test system: thyroid hormone receptor (rat, GH3 cells); test: qHTS assay to identify small molecule agonists of the thyroid receptor (TR) signaling pathway (AID 743066; calls by dose curve)
[4] = qHTS assay to identify small molecule antagonists of the estrogen receptor alpha (ER-alpha) signaling pathway - cell viability counter screen (AID 743074; calls by dose curve;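 note: HEK293 cells carrying ER-alpha-UAS-bla reporter stimulated with 17beta-estradiol; nearly all actives have a fitted effect of over 45% in size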)
[5] = qHTS assay to identify small molecule antagonists of the estrogen receptor alpha (ER-alpha) signaling pathway using the BG1 cell line - cell viability counter screen (AID 743081);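 note: compound given together with 17beta-estradiol as the ER stimulus; series mostly up to about 70 µM; nearly all actives have a fitted effect of over 45% in size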
Aromatase (Homo sapiens) = Aromatase (Homo sapiens) (UniProt P11511); test: qHTS assay to identify aromatase inhibitors (AID 743083); note: series mostly up to about 70 µM; nearly all actives have a fitted effect of over 55% in size
[6] = qHTS assay to identify aromatase inhibitors - cell viability counter screen (AID 743084);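 note: cells stimulated with testosterone during compound exposure; nearly all actives have a fitted effect of over 55% in size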
[7] = target: Aryl hydrocarbon receptor (Homo sapiens) (UniProt P35869); test: qHTS assay to identify small molecule that activate the aryl hydrocarbon receptor (AhR) signaling pathway (AID 743085);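 note: HG2L7.5c1 human HepG2 liver cells with stably integrated DRE-driven firefly reporter; series mostly up to about 70 µM; nearly all actives have a fitted effect of over 15% in size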
Procedure, shortened: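 Reporter assay in engineered HepG2 line HG2L7.5c1, whose plasmid carries twenty dioxin responsive elements upstream of firefly luciferase. Treatment lasted 24 h at 37C; ONE-Glo luminescence gauged induction.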

[8] = qHTS assay to identify small molecule that activate the aryl hydrocarbon receptor (AhR) signaling pathway - cell viability counter screen (AID 743086);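 note: HepG2 liver cells carrying the AhR DRE luciferase reporter; series mostly up to about 70 µM; nearly all actives have a fitted effect of over 45% in size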
Procedure, shortened: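 HepG2-AhR-luc (HG2L7.5c1) cells, 4000/well, treated 24 h at 37 C with compound; viability measured as CellTiter-Fluor fluorescence after 30 min in the same wells as the luciferase read.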

[9] = target: Peroxisome proliferator-activated receptor gamma (Homo sapiens) (UniProt P37231); test: qHTS assay to identify small molecule agonists of the peroxisome proliferator-activated receptor gamma (PPARg) signaling pathway (AID 743094; active = well fitted activation curve with a large enough effect in the signal ratio in the repeat runs, not every such curve was filed as active; the % refers to the signal ratio)
Procedure, shortened: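 Beta-lactamase FRET fluorescence was the read-out after a 1 h room-temperature substrate step, following 17 h compound treatment at 37C of HEK293H cells expressing a UAS-driven bla reporter responsive to PPARg.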

[10] = qHTS assay to identify small molecule antagonists of the peroxisome proliferator-activated receptor gamma (PPARg) signaling pathway - cell viability counter screen (AID 743194); note: nearly all actives have a fitted effect of over 55% in size
Procedure, shortened: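 Cytotoxicity counter screen in PPARg-bla HEK293H cells, same wells as reporter assay. Compounds plus 50 nM rosiglitazone (final) for 17 h at 37 C, then viability read by CellTiter-Glo luminescence.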

[11] = qHTS assay for small molecule agonists of the antioxidant response element (ARE) signaling pathway (AID 743202; active = well fitted activation curve with a large enough effect in the signal ratio in the repeat runs, not every such curve was filed as active; the % refers to the signal ratio; note: potency is the fitted concentration of half-maximal effect)
Procedure, shortened: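 Agonist mode reporter screen: HepG2 cells with ARE-controlled beta-lactamase are incubated with test compounds for 16 h at 37 C, and beta-lactamase activity is measured as fluorescence of cleaved B/G FRET substrate.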

[12] = qHTS assay for small molecule agonists of the antioxidant response element (ARE) signaling pathway - cell viability counter screen (AID 743203; calls by dose curve; note: nearly all actives have a fitted effect of over 55% in size)
Procedure, shortened: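 HepG2 cells carrying ARE-driven beta-lactamase; 2,000 cells/well; 5 hrs plating; compound pinned from DMSO; 16 hrs 37C/5% CO2; CellTiter-Glo added; 30 min RT; luminescence.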

[13] = qHTS assay for small molecule activators of the heat shock response signaling pathway - cell viability counter screen (AID 743209); note: nearly all actives have a fitted effect of over 50% in size
Procedure, shortened: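 Luminescence from CellTiter-Glo, added after the beta-lactamase FRET read, gave the viability signal. Cells were HSE-bla HeLa treated with DMSO-dissolved compounds for 5 h at 37 C following overnight plating.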

[14] = qHTS assay for small molecule activators of the heat shock response signaling pathway (AID 743210; active = well fitted activation curve with a large enough effect in the signal ratio in the repeat runs, with a control signal flat, not every such curve was filed as active; the % refers to the signal ratio;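 note: HeLa cells with beta-lactamase reporter driven by heat shock elements; series mostly up to about 63 µM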)
Procedure, shortened: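 Quantitative high-throughput format using an engineered HeLa line in which heat shock response elements drive beta-lactamase; after 5 h with compound, cells received a B/G FRET substrate and fluorescence was read.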

[15] = target: Estrogen receptor (Homo sapiens) (UniProt P03372); test: qHTS assay to identify small molecule antagonists of the estrogen receptor alpha (ER-alpha) signaling pathway (AID 743069; active = well fitted curve in the direction sought with a large enough effect in the signal ratio in the repeat runs, not every such curve was filed as active; the % refers to the signal ratio)
Procedure, shortened: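 Reporter cells (ER-alpha-bla, HEK293 background) are conditioned overnight in stripped-serum medium (2% charcoal-stripped FBS). Compound and 17beta-estradiol exposure runs 18 hr at 37C, 5% CO2.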

[16] = target: Estrogen receptor (Homo sapiens) (UniProt P03372); test: qHTS assay to identify small molecule agonists of the estrogen receptor alpha (ER-alpha) signaling pathway (AID 743075; calls by dose curve;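 note: HEK293 GripTite cells with ER-alpha and UAS-driven beta-lactamase reporter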)
[17] = target: Estrogen receptor (Homo sapiens) (UniProt P03372); test: qHTS assay to identify small molecule agonists of the estrogen receptor alpha (ER-alpha) signaling pathway using the BG1 cell line (AID 743079); note: nearly all actives have a fitted effect of over 20% in size
[18] = qHTS assay to identify small molecule antagonists of the estrogen receptor alpha (ER-alpha) signaling pathway using the BG1 cell line (AID 743080; calls by dose curve;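 note: BG1 cells stimulated with 17beta-estradiol alongside compound; series mostly up to about 70 µM; nearly all actives have a fitted effect of over 25% in size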)
Procedure, shortened: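 BG1Luc4E2, endogenous ER-alpha, 4xERE-luc; 5 d charcoal-stripped FBS, phenol red free; 24 h plating; cpd + 17beta-estradiol 21.5 h, 37 C/5% CO2; CellTiter-Fluor viability 30 min, then ONE-Glo luciferase 30 min RT.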

[19] = target: Peroxisome proliferator-activated receptor gamma (Homo sapiens) (UniProt P37231); test: qHTS assay to identify small molecule antagonists of the peroxisome proliferator-activated receptor gamma (PPARg) signaling pathway (AID 743191; calls by dose curve; note: series mostly up to about 63 µM; nearly all actives have a fitted effect of over 30% in size)
Procedure, shortened: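 GeneBLAzer PPARg UAS-bla HEK293H cells, 5 h post-plating, exposed to compounds 17 h at 37C. LiveBLAzer B/G FRET substrate added for 1 h at room temperature; beta-lactamase reporter read by fluorescence intensity.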

Measured: Potency

Aryl hydrocarbon receptor (Homo sapiens), sequence (P35869 whole entry, looked up): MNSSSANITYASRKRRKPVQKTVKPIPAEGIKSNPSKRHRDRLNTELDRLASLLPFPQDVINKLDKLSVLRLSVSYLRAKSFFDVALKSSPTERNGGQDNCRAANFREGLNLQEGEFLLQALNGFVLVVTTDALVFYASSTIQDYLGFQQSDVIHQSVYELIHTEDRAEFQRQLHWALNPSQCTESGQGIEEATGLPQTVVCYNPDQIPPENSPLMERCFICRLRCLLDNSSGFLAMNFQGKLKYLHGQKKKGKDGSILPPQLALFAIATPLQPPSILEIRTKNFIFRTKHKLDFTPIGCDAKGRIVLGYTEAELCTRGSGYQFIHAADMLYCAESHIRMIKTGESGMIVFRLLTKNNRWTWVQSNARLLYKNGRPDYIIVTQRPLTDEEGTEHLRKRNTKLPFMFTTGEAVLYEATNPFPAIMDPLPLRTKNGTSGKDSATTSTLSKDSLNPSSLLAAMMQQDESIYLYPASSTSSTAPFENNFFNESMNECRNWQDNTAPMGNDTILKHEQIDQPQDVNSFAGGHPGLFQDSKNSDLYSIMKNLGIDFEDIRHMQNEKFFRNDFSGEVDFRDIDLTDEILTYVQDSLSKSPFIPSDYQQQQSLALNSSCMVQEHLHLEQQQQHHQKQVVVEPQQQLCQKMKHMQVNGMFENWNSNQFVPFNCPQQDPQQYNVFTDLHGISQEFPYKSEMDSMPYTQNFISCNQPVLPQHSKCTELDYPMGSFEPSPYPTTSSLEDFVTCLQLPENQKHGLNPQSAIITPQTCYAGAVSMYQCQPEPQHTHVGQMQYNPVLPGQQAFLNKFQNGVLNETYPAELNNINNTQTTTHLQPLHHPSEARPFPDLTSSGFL
Estrogen receptor (Homo sapiens), sequence (P03372 whole entry, looked up): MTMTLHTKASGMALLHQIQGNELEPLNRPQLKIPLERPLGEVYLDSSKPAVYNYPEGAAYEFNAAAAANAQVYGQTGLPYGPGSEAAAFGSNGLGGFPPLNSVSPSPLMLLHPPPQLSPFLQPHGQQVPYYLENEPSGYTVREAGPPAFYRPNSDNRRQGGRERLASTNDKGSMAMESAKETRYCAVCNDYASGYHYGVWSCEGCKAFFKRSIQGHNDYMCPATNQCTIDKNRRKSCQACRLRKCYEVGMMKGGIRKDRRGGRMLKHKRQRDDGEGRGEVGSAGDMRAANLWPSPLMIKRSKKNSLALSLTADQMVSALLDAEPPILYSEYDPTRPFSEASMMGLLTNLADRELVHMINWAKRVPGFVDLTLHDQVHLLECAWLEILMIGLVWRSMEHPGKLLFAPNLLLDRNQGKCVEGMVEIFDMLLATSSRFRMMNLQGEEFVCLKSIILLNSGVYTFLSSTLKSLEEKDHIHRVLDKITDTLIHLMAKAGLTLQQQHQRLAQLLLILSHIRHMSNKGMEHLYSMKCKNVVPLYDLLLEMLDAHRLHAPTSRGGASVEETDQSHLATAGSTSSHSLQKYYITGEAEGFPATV
Aromatase (Homo sapiens), sequence (P11511 whole entry, looked up): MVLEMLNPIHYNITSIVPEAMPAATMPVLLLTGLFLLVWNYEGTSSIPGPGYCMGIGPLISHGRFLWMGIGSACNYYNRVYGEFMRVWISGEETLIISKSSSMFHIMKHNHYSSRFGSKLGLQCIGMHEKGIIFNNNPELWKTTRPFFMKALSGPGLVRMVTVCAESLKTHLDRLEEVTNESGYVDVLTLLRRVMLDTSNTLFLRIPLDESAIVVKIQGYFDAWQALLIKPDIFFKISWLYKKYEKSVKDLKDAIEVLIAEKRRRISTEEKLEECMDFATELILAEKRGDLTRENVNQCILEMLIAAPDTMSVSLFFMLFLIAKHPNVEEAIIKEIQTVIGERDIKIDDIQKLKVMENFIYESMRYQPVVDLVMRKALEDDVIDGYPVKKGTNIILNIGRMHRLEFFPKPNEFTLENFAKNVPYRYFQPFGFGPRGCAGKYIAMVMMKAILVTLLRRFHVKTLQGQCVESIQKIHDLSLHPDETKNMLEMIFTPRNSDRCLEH
Peroxisome proliferator-activated receptor gamma (Homo sapiens), sequence (P37231 whole entry, looked up): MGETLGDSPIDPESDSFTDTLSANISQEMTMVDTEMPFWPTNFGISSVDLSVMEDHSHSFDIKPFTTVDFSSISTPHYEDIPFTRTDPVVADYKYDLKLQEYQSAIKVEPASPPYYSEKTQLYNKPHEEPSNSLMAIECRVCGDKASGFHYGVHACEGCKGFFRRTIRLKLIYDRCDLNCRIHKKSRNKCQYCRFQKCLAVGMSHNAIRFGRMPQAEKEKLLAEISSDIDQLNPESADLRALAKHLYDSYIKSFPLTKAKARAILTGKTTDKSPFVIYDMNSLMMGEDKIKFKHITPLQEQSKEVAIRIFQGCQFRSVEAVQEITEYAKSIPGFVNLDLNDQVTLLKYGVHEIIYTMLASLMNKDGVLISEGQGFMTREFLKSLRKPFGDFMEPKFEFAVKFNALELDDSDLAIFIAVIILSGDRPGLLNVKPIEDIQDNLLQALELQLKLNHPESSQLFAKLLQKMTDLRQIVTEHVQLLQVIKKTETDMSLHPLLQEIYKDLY

C=C(C)[C@H]1CC=C(C)C(=O)C1
not listed: [15] | [16] | [17] | [18] | [19]
inactive: all other assays above

CNC(=O)Oc1ccc2c(c1)[C@]1(C)CCN(C)[C@@H]1N2C
not listed: [7] | [19]
inactive: all other assays above

C=CC(=O)OCCC(=O)O
active: [11] 9.69 µM
not listed: [7] | [18]
inactive: all other assays above

CC1(C)OC[C@@H]2O[C@@]3(C(=O)O)OC(C)(C)O[C@H]3[C@@H]2O1
not listed: [14] | [15] | [16] | [17] | [18] | [19]
inactive: all other assays above

C[C@]12CCC(=O)C=C1CC[C@@H]1[C@@H]2[C@@H](O)C[C@@]2(C)[C@H]1CC[C@]2(O)C(=O)CO
not listed: [15] | [16] | [17] | [18]
inactive: all other assays above

OC1C(O)C(O)C(O)C(O)C1O (configuration not stated)
not listed: [7] | [10] | [19]
inactive: all other assays above

CCCCCCCC=O
not listed: [7] | [19]
inactive: all other assays above

CCc1ccccc1CC
not listed: [7] | [19]
inactive: all other assays above

O=C(O)CCCCCCCCC(=O)O
not listed: [10] | [15] | [16] | [17] | [18]
inactive: all other assays above

COc1ccc(CCC(C)=O)cc1
not listed: [15] | [16] | [17] | [18] | [19]
inactive: all other assays above

COC(=O)c1cccnc1
not listed: [7] | [15] | [16] | [17] | [18] | [19]
inactive: all other assays above

COc1cc(OC)c(C(=O)CCCN2CCCC2)c(OC)c1
not listed: [10] | [15] | [16] | [17] | [18] | [19]
inactive: all other assays above

NCCNCCN
not listed: [7] | [10] | [15] | [16] | [17] | [18]
inactive: all other assays above

CCOC(=O)c1ccc(N)cc1
not listed: [7] | [11] | [15] | [16] | [17] | [18]
inactive: all other assays above

CC(=O)OC1CC(C)OC(C)O1 (configuration not stated)
not listed: [7] | [14] | [15] | [16] | [17] | [18] | [19]
inactive: all other assays above

CCOC(=O)n1ccn(C)c1=S
not listed: [1] | [2] | [3] | [7] | [19]
inactive: all other assays above

COc1ccc(OC)cc1
not listed: [2] | [3] | [4] | [19]
inactive: all other assays above

CN(C)CCOC(=O)COc1ccc(Cl)cc1
not listed: [7] | [11] | [15] | [16] | [17] | [18] | [19]
inactive: all other assays above

COCCOC(=O)c1ccccc1C(=O)OCCOC
not listed: [7] | [15] | [16] | [17] | [18]
inactive: all other assays above

O=C(O)/C=C/C(=O)O
inactive: [10] | [11] | [12] | [13] | [14]

CN(C)c1ccc(Cc2ccc(N(C)C)cc2)cc1
not listed: [7] | [10] | [15] | [16] | [17] | [18] | [19]
inactive: all other assays above

COC(=O)CCCC(=O)OC
inactive: [1] | [2] | [3] | [4] | [5] | [8] | [11] | [12] | [13] | [14]

CC(C)OP(=O)(CP(=O)(OC(C)C)OC(C)C)OC(C)C
not listed: [1] | [15] | [19]
inactive: all other assays above

Reference: PubChem BioAssay (Tox21)
